Measured values taken from PubChem BioAssay AID651650 (Sanford-Burnham Center for Chemical Genomics, 2012).

Target: Neuropilin-1 (Homo sapiens) (UniProt O14786)
Experiment: blockers of CendR peptide binding to NRP-1 – biochemical, FP and AlphaScreen panel, dose response (AID 651650)
Conditions: NRP-1 b1b2 / RPARPAR peptide binding, FP or AlphaScreen; run 1, at 100 µM (top of the series)

Chain of Neuropilin-1 (Homo sapiens) (O14786 whole entry, looked up): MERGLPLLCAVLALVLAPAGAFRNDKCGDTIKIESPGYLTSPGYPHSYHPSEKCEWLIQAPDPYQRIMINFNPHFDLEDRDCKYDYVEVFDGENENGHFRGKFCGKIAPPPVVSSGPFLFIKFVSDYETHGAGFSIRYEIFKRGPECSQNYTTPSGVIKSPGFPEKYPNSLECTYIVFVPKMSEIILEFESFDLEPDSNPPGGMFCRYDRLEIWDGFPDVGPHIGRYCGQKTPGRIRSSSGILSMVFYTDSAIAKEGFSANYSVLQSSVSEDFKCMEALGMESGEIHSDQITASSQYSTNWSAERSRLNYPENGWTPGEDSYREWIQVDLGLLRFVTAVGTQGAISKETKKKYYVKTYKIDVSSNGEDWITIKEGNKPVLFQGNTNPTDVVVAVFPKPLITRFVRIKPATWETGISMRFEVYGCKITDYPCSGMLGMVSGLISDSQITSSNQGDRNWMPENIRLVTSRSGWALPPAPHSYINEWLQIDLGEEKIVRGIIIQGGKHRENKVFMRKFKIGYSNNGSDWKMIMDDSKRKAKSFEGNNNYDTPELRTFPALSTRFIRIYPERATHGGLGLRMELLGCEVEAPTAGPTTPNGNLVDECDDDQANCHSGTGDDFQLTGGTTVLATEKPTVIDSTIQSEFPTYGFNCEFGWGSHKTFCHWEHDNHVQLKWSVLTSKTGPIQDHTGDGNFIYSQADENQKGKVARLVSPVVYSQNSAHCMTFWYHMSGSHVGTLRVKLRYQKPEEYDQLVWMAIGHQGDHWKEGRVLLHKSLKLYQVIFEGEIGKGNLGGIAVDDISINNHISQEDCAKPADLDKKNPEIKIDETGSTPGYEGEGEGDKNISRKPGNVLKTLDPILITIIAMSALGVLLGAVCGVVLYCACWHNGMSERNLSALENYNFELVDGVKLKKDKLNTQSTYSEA

SMILES	inhibition [%]
C[C@@H](NC(=O)c1nc[nH]c1C(=O)NCc1ccccc1)c1ccccc1	23.1
CCOc1cc(C(=O)NCCN2CCOCC2)cc(OCC)c1OCC	23.9
N/C(CSc1ccc(Cl)cc1)=N\S(=O)(=O)c1ccc(Cl)cc1	37.6
COC(=O)C[C@H]1c2cc(F)ccc2S(=O)(=O)N1C(C)C	29.9
CSCCC(NC(=O)c1ccc(Cl)cc1Cl)C(=O)NCC(c1cccs1)N(C)C (stereo not drawn)	31.9
O=C(NNC(=O)c1ccccc1Cl)c1cccnc1	94
Cc1ccc(NNS(=O)(=O)c2ccc(C)cc2)cc1	16.2
O=C(NCCN1CCOCC1)c1cc(-c2ccc(F)cc2)on1	17.9
C/C(=N\N=c1/sc2ccccc2n1C)c1ccccn1	23.1
CN(C)CCn1c(=O)n(-c2ccc(F)cc2)c(=O)c2c3c(sc21)CCCCC3	77.8
CCC1CCCCN1CCCNC(=O)C1CCCN(S(=O)(=O)N2CC(C)CC(C)C2)C1 (stereo not drawn)	60.7
CCOC(=O)C1=C(C)NC2=C(C(=O)CCC2)C1c1cn(Cc2ccc(Cl)cc2Cl)nc1-c1ccccc1 (stereo not drawn)	72.6
Cc1nc(Nc2ccc(S(N)(=O)=O)cc2)oc1C	60.3
CCc1cccc(NC(=O)CCc2c(C)nn(-c3ccc(N4CCOCC4)nn3)c2C)c1	75.8
COc1ccc(Nc2nc(-c3cccnc3)nc3ccccc23)cn1	68.3
Cc1cc2cc(CNC(=O)c3ccco3)ccc2n1C	40.6
CCCCCCCN1C(Nc2ccccc2)=NC[C@@H]1Cc1ccccc1	24.7
Cc1csc(NC(C)c2nc3cc(C(F)(F)F)ccc3n2CCCO)n1 (stereo not drawn)	89.7
O=[N+]([O-])c1ccc(-n2nnnc2CN2CCCCC2)cc1	22.7
O=C(NCc1ccccc1)c1ccc(N2CCC3(CC2)CC(c2ccc(Cl)cc2)=NO3)c([N+](=O)[O-])c1	69.3
COc1ccc(-c2[nH]ncc2CN(C)CCc2c(C)n[nH]c2C)c(F)c1	-14.2
Cc1ccc(COn2c(-c3ccc(Cl)cc3Cl)nc3ncccc32)cc1	7.33
CC(=O)c1cccc(S(=O)(=O)N2CCC(C(=O)O)(c3ccccc3)CC2)c1	49.1
CC(=O)C(C(c1ccccc1)N1CCCc2ccccc21)N1CCOCC1 (stereo not drawn)	54
CCN(CC)C(=O)c1cccc(-c2csc(C(NC(C)=O)c3cccc(OC)c3)n2)c1 (stereo not drawn)	18.7
CN(C(=O)COC(=O)c1cnc(Cl)c(Cl)c1)C1CCCCC1	49.2

SMILES	inhibition [%]
O=c1oc(Nc2ccccc2F)nc2ccccc12	25.1
CC(C)(C)N(NC(=O)Nc1ccc(Cl)cc1)C(=O)c1ccccc1	48.3
CCCCOc1ccc(C(=O)N/C(=C/C=C/c2ccccc2)C(=O)NCCCO)cc1	10.5
COc1ccc(C(=O)N2CCC(C(=O)NCc3ccccn3)CC2)cc1	20.9
CCc1ccc(NS(=O)(=O)c2c(C(=O)N3CCCCCC3)c(C)n(C)c2C)cc1	31.1
O=C1N[C@H](Cc2c[nH]c3ccccc23)COC(=O)[C@H](Cc2ccc(F)cc2)C/C=C\C[C@H]1CC(=O)N(CCO)Cc1ccccc1	41.5
CCOc1ccc(N2C(=O)CC(N3CCN(c4ccc(Cl)cc4)CC3)C2=O)cc1 (stereo not drawn)	86.2
Cc1[nH]n(-c2ccccc2)c(=S)c1C=Nc1cccc([N+](=O)[O-])c1	14.4
O=C1CCC/C=C\C[C@@H](CC(=O)N(CCO)Cc2ccccc2)C(=O)N2CCC[C@H]2CO1	-2.11
O=C(NC1CC1)c1ccc(COc2ccc(F)cc2)o1	23.1
CCOc1c2ccc(C(=O)NCCc3cccs3)cc2nn1CC	-5.4
C=CCn1c(SCC(=O)Nc2ncc(Cc3ccc(Br)cc3)s2)nnc1-c1ccncc1	42
N=C1C(=O)OCC1c1cc(Cl)ccc1NC(=O)Nc1ccccc1 (stereo not drawn)	47.4
O=C(Nc1ccccc1N1CCOCC1)c1ccc(N2CCCC2=O)cc1	46.3
O=C(c1ccccn1)N1CCN(S(=O)(=O)c2ccccc2)CC1	80.9
c1ccc(OCCCN2CCCC2)cc1	53.9
NC(=S)NNC(=S)Nc1ccccc1	9.47
Cc1ccccc1Nc1nc(N)nc(COC(=O)CC2CC3CCC2C3)n1 (stereo not drawn)	3.37
CCOC(=O)c1c(=O)n(O)c2ccc(OC)cc2[n+]1[O-]	-2.72
O=C(c1ccc(-c2cccc(C(F)(F)F)c2)o1)N1CCCC(C(F)(F)F)C1 (stereo not drawn)	3.1
Cc1cc(C)n2c(Nc3ccc4c(c3)OCCO4)c(-c3ccccn3)nc2n1	6.1
O=C(c1ccco1)N1CCN(C(=O)c2ccccc2OC(=O)C23CC4CC(CC(C4)C2)C3)CC1	74.6
CC(CN1CCCCC1)OC(=O)c1ccc(Cl)cc1Cl (stereo not drawn)	30.1
CCCNC(=O)[C@H]1N2C(=O)c3c(ccc(OC)c3OC)C2SC1(C)C (stereo partly drawn)	51.5
COc1c2ccc(C(=O)NCc3cc(C(F)(F)F)cc(C(F)(F)F)c3)cc2nn1C	38.2
O=C(NCCOC(=O)c1ccccc1)c1ccccc1	72.3

SMILES	inhibition [%]
O=S1(=O)CCOC[C@H](Cc2ccccc2)N1Cc1ccccc1F	46.5
Cc1csc(NC(C)c2nc3cc(C(F)(F)F)ccc3n2CCOCCO)n1 (stereo not drawn)	20
CCc1ccc(NC(=O)CCn2nc(C)c(S(=O)(=O)N3CCCCC3)c2C)cc1	51.9
CCOCCCNC(=O)C(c1ccc(C)cc1)N(Cc1cccs1)C(=O)c1ccccc1O (stereo not drawn)	24.4
COc1ccc(/C=N/NC(=O)c2cc(C(C)(C)C)[nH]n2)cc1COc1ccc(F)cc1F	26
Cc1ccc(S(=O)(=O)NCC(=O)N(c2ccccc2)C(C(=O)NCc2ccccc2)c2ccco2)cc1 (stereo not drawn)	-4.65
O=C(Cn1ccc(NC(=O)OCc2ccccc2)nc1=O)NCCCn1ccnc1	48.6
O=C(CSc1nnc(Cc2ccccc2)n1Cc1ccccc1)NCc1ccco1	8.68
O=C(CN1C2=NCCN2c2ccccc21)c1ccco1	0.0631
CN1CCC(=NNC(=O)c2ccco2)CC1	17.4
O=c1ccsn1Cc1ccccc1	11.6
Oc1ccccc1-c1ccn[nH]1	32
CCN(CC)C(=O)CSc1nnc(-c2c[nH]c3ccccc23)o1	46.9
O=C(COc1cc(Cl)c(Cl)cc1Cl)Nc1ccc([N+](=O)[O-])cc1Cl	38.3
Cc1cc(N/C(=N/S(=O)(=O)c2cc(F)ccc2F)c2ccccc2)n(-c2ccccc2)n1	-9.15
Cc1nc2c(OCCC3CCCCC3)cccn2c1N(C)C(=O)CCC1CCCC1	23.2
CC(C)(C)OC(=O)N1CCN(C(=O)c2[nH]cnc2C(=O)NCc2ccccc2)CC1	34.4
N#CC(C#N)=Cc1cc2ccccc2nc1N1CCCCC1	-3.26
CCCN(C(=O)Cn1c(C(F)(F)F)nc2ccccc21)C1CCS(=O)(=O)C1 (stereo not drawn)	60.7
Cc1ccc(C(=O)OCC(=O)c2ccc(Cl)s2)s1	32
CC(NCCOCCOc1ccccc1)c1ccccc1 (stereo not drawn)	39.6
C=C1CCN(C(C(=O)OC)C(C)C)S(=O)(=O)c2ccc(F)cc21 (stereo not drawn)	68
CC(C)C(N)c1csc(NC(=O)Nc2cccc(C(F)(F)F)c2)n1 (stereo not drawn)	28.7
OCCC1CCCCN1CC(O)COCc1ccc(Cl)cc1 (stereo not drawn)	22.3
Cc1ccc(Cl)cc1N1CCN(C(=O)c2cccc3c(=O)c(C)c(-c4ccccc4)oc23)CC1	20.7
Cc1cccc(-c2noc(CSc3ccccc3)n2)c1	0.214

SMILES	inhibition [%]
COCCNC(=O)c1cc(-c2ccccc2)nn1CC1CC(c2cccc([N+](=O)[O-])c2)=NO1 (stereo not drawn)	14.3
CCN(Cc1ccncc1)C(=O)c1cc(COc2ccc(F)cc2F)on1	18.1
Cc1cc2c(cc1C)NC(c1nc3ccccc3[nH]1)C1=C(CC(C)(C)CC1=O)N2 (stereo not drawn)	20.6
COC(=O)c1ccccc1NC(=O)CSc1nc(C)cc(C)n1	45.7
COC(=O)CCCC1=CC2=CC(=O)C(C)(OC(=O)c3cccs3)C(=O)C2=CN1CCCOC(C)C (stereo not drawn)	93.3
Cc1ccc(OCC(=O)Nc2ccc(C)c(S(=O)(=O)N3CCCCCC3)c2)c([N+](=O)[O-])n1	44.6
Cc1ccccc1NC(=O)c1cccc(NC(=O)CCC(=O)O)c1	28.1
Cc1ccccc1/C=C/c1nc2ccccc2c(=O)n1CCc1ccccc1	34.1
O=C(NCCCN1CCOCC1)c1ccc2c(=O)n(-c3ccc(F)c(Cl)c3)c(=S)[nH]c2c1	35.9
COc1ccc(C(O)c2nc(-c3ccc4ccccc4c3)cs2)cc1 (stereo not drawn)	26.1
COc1ccc(N(CC(=O)NCc2ccco2)C(=O)CCC(=O)Nc2ccccn2)cc1	-5.26
COc1cc(C(=O)NCc2ccccc2)cc(Br)c1OC	-10
C#CCCOC(=O)N1C2=NC(C(=O)OC)=C(C(=O)OC)[C@@H]3N(C)c4ccccc4[C@]23C[C@H]1CO	74.8
COc1ccc2c(c1)N(C)/C(=C1/SC(=NCc3ccccc3)N(c3ccccc3)C1=O)S2	36.5
O=C(COc1ccc(S(=O)(=O)N2CCCC2)cc1)Nc1ccc2c(c1)OCCO2	34
CC(=O)Nc1ccc(Oc2cc(C#N)c(C#N)cc2N2CCOCC2)cc1	10.4
CN(Cc1cnn(C)c1)C(=O)c1cc2ccccc2oc1=O	29.1
CC(=O)NCCNc1nc(NC(C)C)nc2ccsc12	-4.88
Cc1cc(NC(=O)COC(=O)c2ccc(C)c(C)c2)no1	5.88
COc1ccc(C2CC(C(F)(F)F)n3nc(C(=O)O)c(Cl)c3N2)cc1OC (stereo not drawn)	46.4
FC(F)(F)C1CC(c2cccs2)Nc2ncnn21 (stereo not drawn)	46
COc1cccc(-c2ccc3c(c2)N(Cc2ccccc2OC)C(=O)C(C)S3)c1 (stereo not drawn)	-18.6
Cn1c(SCc2nc3ccccc3s2)nnc1-c1cccs1	65.1
CC(CN1CCOCC1)OC(=O)c1ccc2c(c1)OCCO2 (stereo not drawn)	19.2
CSc1nc2ccccc2c(=O)n1C1CCOC(C)(C)C1 (stereo not drawn)	19.3
